Data taken from PubChem BioAssay (NCATS).
Records with an inconclusive call do not appear. Calls of active or inactive are those of the source. Unless noted, calls come from the whole dose curve; as a rule, active = well fitted curve in the direction sought with a large enough effect; inconclusive = small, poorly fitted or top-dose-only effect, or another doubt; inactive = no such curve, though single readings can be large; an effect the other way counts as inactive or inconclusive.

Experiments:
[1] = biological target: Estrogen receptor (Homo sapiens) (UniProt P03372); experiment: qHTS assay for small molecule agonists of estrogen receptor alpha signaling (AID 588514; calls by dose curve;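 note: 0% = vehicle only and 100% = reference agonist; nearly all actives have a fitted effect of over 70% in size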)
Sequence of Estrogen receptor (Homo sapiens) (P03372 whole entry, looked up): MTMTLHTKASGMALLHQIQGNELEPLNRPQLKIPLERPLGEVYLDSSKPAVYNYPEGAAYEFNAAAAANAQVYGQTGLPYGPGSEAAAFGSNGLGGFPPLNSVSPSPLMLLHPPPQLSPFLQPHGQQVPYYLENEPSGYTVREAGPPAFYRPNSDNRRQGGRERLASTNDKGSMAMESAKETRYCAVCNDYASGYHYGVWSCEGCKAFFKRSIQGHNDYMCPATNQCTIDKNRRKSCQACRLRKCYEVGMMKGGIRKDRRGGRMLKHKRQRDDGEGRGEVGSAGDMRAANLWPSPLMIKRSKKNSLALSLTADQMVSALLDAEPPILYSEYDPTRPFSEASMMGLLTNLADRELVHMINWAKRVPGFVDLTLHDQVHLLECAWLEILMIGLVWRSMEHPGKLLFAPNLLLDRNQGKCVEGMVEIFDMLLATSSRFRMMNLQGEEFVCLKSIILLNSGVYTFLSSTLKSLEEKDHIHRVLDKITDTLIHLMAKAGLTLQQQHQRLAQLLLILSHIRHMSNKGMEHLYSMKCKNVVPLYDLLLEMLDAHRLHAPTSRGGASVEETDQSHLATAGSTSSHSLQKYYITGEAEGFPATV
Outline: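 Fluorescence from CCF4 cleavage reports ER-alpha-driven beta-lactamase expression in HEK 293 cells treated 18 hrs at 37 C. Data normalized to 17-beta-estradiol (20 nM) and DMSO, fitted to Hill equation.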

[2] = qHTS assay for small molecule antagonists of peroxisome proliferator-activated receptor delta signaling (AID 588535); settings: HEK293T PPARd-UAS-bla, beta-lactamase FRET ratio, 18 h; 460 nm channel;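 note: cells co-treated with a PPAR-delta agonist as stimulator during compound exposure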
Outline: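 Antagonist-mode qHTS using GeneBLAzer PPAR-delta-UAS-bla HEK293T cells; compound exposure 18 hrs at 37 C over a titration. Ratiometric CCF4 fluorescence at 460/530 nm; concentration-response points fitted to the Hill equation.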

[3] = biological target: Peroxisome proliferator-activated receptor gamma (Homo sapiens) (UniProt P37231); experiment: qHTS assay for small molecule agonists of peroxisome proliferator-activated receptor gamma signaling (AID 588536; active = well fitted curve in the direction sought with a large enough effect in the signal ratio, with a control signal flat, not every such curve was filed as active; the % refers to the signal ratio;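 note: 0% = DMSO basal wells and 100% = rosiglitazone at 2 µM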)
Sequence of Peroxisome proliferator-activated receptor gamma (Homo sapiens) (P37231 whole entry, looked up): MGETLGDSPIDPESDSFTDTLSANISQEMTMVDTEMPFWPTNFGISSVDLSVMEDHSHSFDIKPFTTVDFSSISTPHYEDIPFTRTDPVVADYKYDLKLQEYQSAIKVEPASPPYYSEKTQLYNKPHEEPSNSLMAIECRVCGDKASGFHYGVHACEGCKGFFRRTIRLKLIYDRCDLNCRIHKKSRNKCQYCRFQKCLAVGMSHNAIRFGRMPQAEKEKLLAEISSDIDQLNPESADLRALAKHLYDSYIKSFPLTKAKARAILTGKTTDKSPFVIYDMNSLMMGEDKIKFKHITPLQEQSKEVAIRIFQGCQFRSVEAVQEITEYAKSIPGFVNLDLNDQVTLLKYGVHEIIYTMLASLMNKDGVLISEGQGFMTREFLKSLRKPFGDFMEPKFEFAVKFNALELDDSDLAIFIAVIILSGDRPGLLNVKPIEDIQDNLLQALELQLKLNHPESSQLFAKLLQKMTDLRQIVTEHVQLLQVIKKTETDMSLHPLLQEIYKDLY
Outline: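 This is an agonist-mode beta-lactamase reporter assay in HEK293 PPAR-gamma-UAS-bla cells with 1% charcoal/dextran FBS. Compound titrations ran 16 h at 37 C before CCF4 detection. EC50 and efficacy are Hill fits scaled to 2 uM rosiglitazone (100%) and DMSO basal.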

[4] = biological target: Peroxisome proliferator-activated receptor gamma (Homo sapiens) (UniProt P37231); experiment: qHTS assay for small molecule antagonists of peroxisome proliferator-activated receptor gamma signaling (AID 588537; active = well fitted inhibition curve with a large enough effect in the signal ratio, with a control signal flat, not every such curve was filed as active; the % refers to the signal ratio;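 note: reporter cells co-stimulated with 50 nM rosiglitazone agonist during compound treatment; % of control where 0% means no effect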)
Outline: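 Cell-based beta-lactamase assay; GW9662 served as the antagonist control. Stimulation used rosiglitazone, final 50 nM, 16 h, 37 C.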

[5] = biological target: Vitamin D3 receptor (Homo sapiens) (UniProt P11473); experiment: qHTS assay for small molecule agonists of vitamin D receptor signaling (AID 588543; calls by dose curve;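 note: 0% = DMSO basal and 100% = reference agonist control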)
Sequence of Vitamin D3 receptor (Homo sapiens) (P11473 whole entry, looked up): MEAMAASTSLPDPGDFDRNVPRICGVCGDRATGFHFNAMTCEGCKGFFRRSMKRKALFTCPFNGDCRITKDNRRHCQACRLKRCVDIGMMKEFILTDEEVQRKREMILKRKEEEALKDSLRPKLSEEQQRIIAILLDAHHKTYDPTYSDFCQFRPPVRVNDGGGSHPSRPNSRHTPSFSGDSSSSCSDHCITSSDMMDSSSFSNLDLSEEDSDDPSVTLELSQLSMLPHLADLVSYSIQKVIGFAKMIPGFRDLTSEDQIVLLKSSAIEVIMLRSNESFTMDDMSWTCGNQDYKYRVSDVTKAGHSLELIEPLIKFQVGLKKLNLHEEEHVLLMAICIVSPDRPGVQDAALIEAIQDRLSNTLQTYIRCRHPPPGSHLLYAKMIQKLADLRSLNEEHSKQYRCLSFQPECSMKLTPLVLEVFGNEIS
Outline: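 VDR-UAS-bla HEK293T cells, 2000/well, 2% charcoal-stripped FBS; compound titration 16 h at 37 C; CCF4 beta-lactamase ratio read. Normalized to 50 nM 1-alpha,25-dihydroxyvitamin D3 (100%) and DMSO; Hill fit gives EC50, efficacy.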

[6] = qHTS assay for small molecule agonists of retinoid X receptor alpha signaling (AID 588544; calls by dose curve;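 for activation: 0% = DMSO basal wells and 100% = reference agonist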); settings: HEK293T RXRa-UAS-bla, beta-lactamase reporter, 18 h; 530 nm emission
[7] = biological target: Retinoic acid receptor RXR-alpha (Homo sapiens) (UniProt P19793); experiment: as above
Sequence of Retinoic acid receptor RXR-alpha (Homo sapiens) (P19793 whole entry, looked up): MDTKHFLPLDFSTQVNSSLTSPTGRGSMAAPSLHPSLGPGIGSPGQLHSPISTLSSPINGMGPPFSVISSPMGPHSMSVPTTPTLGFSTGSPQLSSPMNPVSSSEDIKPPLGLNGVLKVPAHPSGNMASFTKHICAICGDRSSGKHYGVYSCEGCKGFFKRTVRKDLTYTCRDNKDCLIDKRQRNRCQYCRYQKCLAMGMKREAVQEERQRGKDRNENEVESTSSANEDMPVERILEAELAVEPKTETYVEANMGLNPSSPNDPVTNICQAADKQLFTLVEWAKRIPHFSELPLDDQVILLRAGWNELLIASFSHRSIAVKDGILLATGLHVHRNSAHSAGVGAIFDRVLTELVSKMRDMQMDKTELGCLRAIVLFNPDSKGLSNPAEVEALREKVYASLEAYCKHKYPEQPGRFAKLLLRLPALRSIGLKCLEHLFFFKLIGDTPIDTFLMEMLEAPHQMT

[8] = qHTS assay for small molecule antagonists of retinoid X receptor alpha signaling (AID 588546; active = well fitted inhibition curve with a large enough effect in the signal ratio, with a control signal flat, not every such curve was filed as active; the % refers to the signal ratio;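 note: cells stimulated with 9-cis-retinoic acid as agonist; % is set by controls: 0 for no effect and ±100 for the full control effect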); settings: HEK293T RXRa-UAS-bla, beta-lactamase ratio, antagonist mode; measured here: W530 green channel, cytotoxicity proxy
Outline: (§1)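 Beta-lactamase reporter inhibition, read as CCF4 fluorescence ratio (ex 405, em 460/530 nm) after 2 h at RT. HEK293T UAS-bla cells, 2500/well, were stimulated with 9-cis-RA at 500 or 100 nM final alongside test compound for 18 h at 37 C.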

[9] = biological target: Retinoic acid receptor RXR-alpha (Homo sapiens) (UniProt P19793); experiment: as above; settings: HEK293T RXRa-UAS-bla, beta-lactamase ratio, antagonist mode
Outline: as §1

[10] = qHTS assay for small molecule activators of the p53 signaling pathway (AID 651743; active = well fitted activation curve with a large enough effect in the signal ratio, not every such curve was filed as active; the % refers to the signal ratio; note: series mostly up to about 92 µM; % of control where 0% means no effect); settings: HCT-116 p53RE-bla, beta-lactamase FRET ratio, 16 h; activation: stronger effect = higher value
Outline: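 A beta-lactamase reporter under p53 response element control, stably carried by HCT-116 cells, reported pathway activation. Test compounds were applied for 16 hours at 37 C, and fluorescence was measured 2 hours after adding the B/G FRET substrate.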

[11] = qHTS assay for environmental chemicals that activate the Aryl hydrocarbon Receptor (AhR) signaling pathway (AID 651777); settings: 1A2-DRE human hepatoma cells, luciferase, 24 h; activation: stronger effect = higher value; note: % of control where 0% means no effect; nearly all actives have a fitted effect of over 15% in size
Outline: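 Induction of CYP1A2 transcription through AhR is detected by luciferase in 1A2-DRE hepatoma cells. Compounds or DMSO act for 24 hr at 37 C before a 30 min One-Glo step at room temperature.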

[12] = biological target: Peroxisome proliferator-activated receptor alpha (Homo sapiens) (UniProt Q07869); experiment: qHTS assay for small molecule agonists of the peroxisome proliferator-activated receptor alpha (PPARalpha) signaling pathway (AID 651778); settings: PathHunter PPARalpha complementation, chemiluminescence, 6 h; max response: stronger effect = higher value; note: % of control where 0% means no effect
Sequence of Peroxisome proliferator-activated receptor alpha (Homo sapiens) (Q07869 whole entry, looked up): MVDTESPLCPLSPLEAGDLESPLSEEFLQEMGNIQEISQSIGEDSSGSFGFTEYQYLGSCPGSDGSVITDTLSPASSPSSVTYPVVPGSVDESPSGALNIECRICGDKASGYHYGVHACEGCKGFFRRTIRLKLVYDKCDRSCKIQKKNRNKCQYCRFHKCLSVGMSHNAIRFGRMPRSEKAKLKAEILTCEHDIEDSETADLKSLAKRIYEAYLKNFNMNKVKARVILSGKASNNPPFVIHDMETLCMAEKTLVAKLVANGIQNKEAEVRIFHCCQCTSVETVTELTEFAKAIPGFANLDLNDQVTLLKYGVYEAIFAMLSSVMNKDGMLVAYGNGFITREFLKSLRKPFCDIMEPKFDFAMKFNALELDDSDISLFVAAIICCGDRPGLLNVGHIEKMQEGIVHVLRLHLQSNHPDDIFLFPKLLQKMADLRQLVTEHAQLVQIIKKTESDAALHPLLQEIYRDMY
Outline: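 Chemiluminescence from complemented enzyme reported PPARalpha activation in cells after 6 hr of compound treatment at 37 C. The detection reagent was incubated for 60 min at room temperature, and compounds were scored as agonists.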

[13] = qHTS assay for small molecule agonists of the antioxidant response element (ARE) signaling pathway measured by Nrf2-dependant transcriptional activity (AID 720636; active = well fitted curve in the direction sought with a large enough effect in the repeat runs; an effect the other way counts as inactive or inconclusive;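 note: HepG2 cells with an ARE-driven luciferase reporter; % of control where 0% means no effect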)
Outline: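 We exposed ARE-luc HepG2 cells, seeded in assay medium with 1% dialyzed FBS and allowed 6 hr to adhere, to test compounds overnight (16 hr, 37 C) before measuring luciferase with ONE-Glo.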

[14] = qHTS assay for small molecule agonists of the antioxidant response element (ARE) signaling pathway measured by Nrf2-dependant transcriptional activity - cell viability counter screen (AID 720653; active = well fitted curve in the direction sought with a large enough effect in the repeat runs; an effect the other way counts as inactive or inconclusive; note: % is set by controls: 0 for no effect and ±100 for the full control effect); settings: ARE-bla HepG2 viability, CellTiter-Glo ATP luminescence, 16 h; max response: stronger effect = lower value
Outline: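 Cytotoxicity counter screen: intracellular ATP quantified by CellTiter-Glo luminescence in the same ARE-bla HepG2 plates, after 16 h compound exposure and a 2 h beta-lactamase substrate step.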

[15] = qHTS assay for cell viability of HEK293 cells (AID 743288); settings: ATP luminescence (CellTiter-Glo), 18 h; max response: stronger effect = lower value; note: % is set by controls: 0 for no effect and ±100 for the full control effect; nearly all actives have a fitted effect of over 50% in size
Outline: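 Steps: plate 2,000 parental HEK293 cells per well; incubate ≥5 h, 37 C; add compounds in DMSO; incubate 18 h, 37 C; add CellTiter-Glo; wait 30 min at room temperature; read luminescence.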

[16] = qHTS assay for cell viability of the p53RE-bla HCT-116 cell line (AID 743292); note: % is set by controls: 0 for no effect and ±100 for the full control effect; nearly all actives have a fitted effect of over 55% in size
Outline: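 In this qHTS counter-screen, metabolically competent p53RE-bla HCT-116 cells were counted via their ATP content. Compounds were applied for 16 h at 37 C and luciferase-coupled luminescence was measured.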

[17] = biological target: Nuclear receptor subfamily 1 group I member 2 (Rattus norvegicus) (UniProt Q9R1A7); experiment: qHTS assay for small molecule activators of the rat pregnane X receptor (rPXR) signaling pathway (AID 651751; call rule not given here; note: 0% is about no effect); settings: rPXR reporter cells, luciferase (One-Glo), 24 h
Sequence of Nuclear receptor subfamily 1 group I member 2 (Rattus norvegicus) (Q9R1A7 whole entry, looked up): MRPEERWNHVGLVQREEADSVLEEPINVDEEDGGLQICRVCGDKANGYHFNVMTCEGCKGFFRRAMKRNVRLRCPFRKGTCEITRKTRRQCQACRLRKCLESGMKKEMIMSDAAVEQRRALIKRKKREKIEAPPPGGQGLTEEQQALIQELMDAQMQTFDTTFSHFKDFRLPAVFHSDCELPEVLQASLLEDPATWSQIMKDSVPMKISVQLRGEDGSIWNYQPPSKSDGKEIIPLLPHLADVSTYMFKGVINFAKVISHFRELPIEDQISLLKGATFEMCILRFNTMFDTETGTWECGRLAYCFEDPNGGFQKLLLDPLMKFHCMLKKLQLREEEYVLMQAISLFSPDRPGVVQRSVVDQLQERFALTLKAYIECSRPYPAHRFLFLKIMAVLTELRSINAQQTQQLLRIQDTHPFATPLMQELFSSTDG

[18] = qHTS assay for small molecule activators of the human pregnane X receptor (PXR) signaling pathway (AID 720659; call rule not given here; note: 0% is about no effect)
[19] = biological target: Thyroid hormone receptor beta (Homo sapiens) (UniProt P10828); experiment: qHTS assay for small molecule agonists of thyroid hormone receptor beta signaling (AID 588545; calls by dose curve)
Sequence of Thyroid hormone receptor beta (Homo sapiens) (P10828 whole entry, looked up): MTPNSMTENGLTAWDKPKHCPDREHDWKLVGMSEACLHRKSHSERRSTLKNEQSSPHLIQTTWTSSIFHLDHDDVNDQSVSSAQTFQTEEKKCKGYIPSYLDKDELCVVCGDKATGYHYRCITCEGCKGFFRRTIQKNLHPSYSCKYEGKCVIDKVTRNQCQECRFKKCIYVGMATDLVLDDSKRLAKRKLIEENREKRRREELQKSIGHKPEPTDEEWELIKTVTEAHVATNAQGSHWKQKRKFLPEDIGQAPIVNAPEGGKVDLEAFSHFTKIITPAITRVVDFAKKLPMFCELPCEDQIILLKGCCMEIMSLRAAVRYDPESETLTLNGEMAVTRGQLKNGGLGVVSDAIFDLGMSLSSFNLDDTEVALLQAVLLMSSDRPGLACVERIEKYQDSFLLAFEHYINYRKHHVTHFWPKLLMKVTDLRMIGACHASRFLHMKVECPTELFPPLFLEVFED
Outline: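 Agonist activity was read as beta-lactamase CCF4 fluorescence (405 ex, 460/530 em), scaled between DMSO (0%) and 10 nM T3 (100%), then Hill-fitted for EC50 and efficacy. HEK 293 TR-UAS-bla cells in 2% charcoal/dextran FBS medium were exposed 18 h at 37 C.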

[20] = biological target: Thyroid hormone receptor beta (Homo sapiens) (UniProt P10828); experiment: qHTS assay for small molecule antagonists of thyroid hormone receptor beta signaling (AID 588547; active = well fitted inhibition curve with a large enough effect in the signal ratio, with a control signal flat, not every such curve was filed as active; the % refers to the signal ratio;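 note: cells stimulated with 0.4 nM T3 agonist during compound exposure; series mostly up to about 77 µM; % is set by controls: 0 for no effect and ±100 for the full control effect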); settings: TR-UAS-bla HEK293, beta-lactamase ratio, antagonist mode, 18 h
Outline: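 Inhibition of T3-driven (0.4nM final) beta-lactamase reporter activity was measured over 0.59 nM to 92 uM compound after 18 h at 37 C. The cells were GripTite HEK293 TR-UAS-bla in charcoal/dextran-stripped serum, with CCF4 ratio read-out and IC50 from Hill fits.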

| Structure (SMILES) | Potency [1] | max response [2] | outcome [3] | Potency [4] | outcome [5] | max response [6] | Potency [7] | max response [8] | max response [9] | activation [10] | activation [11] | max response [12] | Potency [13] | max response [14] | max response [15] | Potency [16] | max response [17] | outcome [18] | Potency [19] | activity change % (negative = inhibition) [20] |
| --- | --- | --- | --- | --- | --- | --- | --- | --- | --- | --- | --- | --- | --- | --- | --- | --- | --- | --- | --- | --- |
| C#CCOC(=O)[C@@H](C)Oc1ccc(Oc2ncc(Cl)cc2F)cc1 | inactive | 41.4% | inactive | inactive | inactive | -11.8% | inactive | -4.05% | -3.03% (inactive) | -3.45% (inactive) | -1.36% (inactive) | -0.41% (inactive) | inactive | -3.32% (inactive) | -6.8% (inactive) | inactive | -2.33% (inactive) | inactive |  |  |
| BrC1CCC(Br)C(Br)CCC(Br)C(Br)CCC1Br (stereo not given) |  | 11.4% | inactive | inactive | inactive | 0.976% | inactive | -2.96% | -24.4% (inactive) | -4.94% (inactive) | 1.8% (inactive) | -0.0514% (inactive) | inactive | 0.219% (inactive) | -7.59% (inactive) | inactive | 0.315% (inactive) | inactive | inactive | 9.02% (inactive) |
| CC(=O)CC(=O)Nc1ccccc1C | inactive |  | inactive |  | inactive | 16.5% | inactive | 14.1% | -30.4% (inactive) | -0.568% (inactive) | 3.12% (inactive) | -0.992% (inactive) | inactive | -6.37% (inactive) | -10.9% (inactive) | inactive |  |  | inactive | 7.41% (inactive) |
| Cc1c(Cl)cccc1Cl | inactive |  | inactive |  | inactive | -9.08% | inactive | -1.12% | -5.5% (inactive) |  | -0.186% (inactive) | -1.42% (inactive) | inactive | -14.1% (inactive) | -7.06% (inactive) | inactive | -2.7% (inactive) | inactive | inactive | -11.7% (inactive) |
